The source of these data is the supplement of paper PMC6411743.

Compound in the assay: Nc1nc2c(ncn2[C@@H]2O[C@H](COP(=O)(O)OP(=O)(O)OP(=O)(O)O)[C@@H](O)[C@H]2O)c(=O)[nH]1 [guanosine triphosphate]
The assay is described as follows: NP40-soluble protein abundance relative to vehicle (solubility fold change) (ratio); higher = more soluble protein in presence of GTP. The procedure:
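Solubility proteome profiling in Jurkat crude lysate. Lysate was treated with Mg-GTP (0.1-10 mM) for 10 min at room temperature and 3 min at 37 °C, then solubilised with 0.8% NP40 and benzonase, followed by ultracentrifugation. Proteins were quantified by TMT10 LC-MS/MS; the value is the NP40-soluble abundance relative to the NP40-processed vehicle, from 3 independent experiments.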

± gives the standard deviation of the averaged measurements. Of roughly 5,400 targets only a part is listed; those with the largest changes were picked by preference.

UniProt P55072, sequence (P55072 whole entry, looked up): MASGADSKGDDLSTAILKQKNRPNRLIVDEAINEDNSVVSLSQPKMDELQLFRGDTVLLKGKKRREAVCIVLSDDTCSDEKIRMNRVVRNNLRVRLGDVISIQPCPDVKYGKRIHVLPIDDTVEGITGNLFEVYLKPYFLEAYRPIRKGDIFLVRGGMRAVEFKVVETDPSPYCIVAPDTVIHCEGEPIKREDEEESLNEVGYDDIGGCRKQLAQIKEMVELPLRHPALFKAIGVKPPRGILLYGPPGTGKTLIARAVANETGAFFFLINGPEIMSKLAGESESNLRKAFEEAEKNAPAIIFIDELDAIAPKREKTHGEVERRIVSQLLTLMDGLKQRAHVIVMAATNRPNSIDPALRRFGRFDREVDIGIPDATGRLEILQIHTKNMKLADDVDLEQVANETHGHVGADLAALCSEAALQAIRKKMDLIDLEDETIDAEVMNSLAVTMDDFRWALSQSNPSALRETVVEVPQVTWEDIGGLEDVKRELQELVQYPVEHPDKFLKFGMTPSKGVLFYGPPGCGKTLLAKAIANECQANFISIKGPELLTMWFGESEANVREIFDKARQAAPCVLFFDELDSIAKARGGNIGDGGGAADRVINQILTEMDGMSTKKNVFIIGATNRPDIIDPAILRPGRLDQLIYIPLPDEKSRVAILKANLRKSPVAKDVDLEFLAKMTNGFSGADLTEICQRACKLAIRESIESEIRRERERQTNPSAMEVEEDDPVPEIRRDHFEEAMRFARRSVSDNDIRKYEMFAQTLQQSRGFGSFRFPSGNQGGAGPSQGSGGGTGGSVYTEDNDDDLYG
UniProt Q5W0V3, sequence (Q5W0V3 whole entry): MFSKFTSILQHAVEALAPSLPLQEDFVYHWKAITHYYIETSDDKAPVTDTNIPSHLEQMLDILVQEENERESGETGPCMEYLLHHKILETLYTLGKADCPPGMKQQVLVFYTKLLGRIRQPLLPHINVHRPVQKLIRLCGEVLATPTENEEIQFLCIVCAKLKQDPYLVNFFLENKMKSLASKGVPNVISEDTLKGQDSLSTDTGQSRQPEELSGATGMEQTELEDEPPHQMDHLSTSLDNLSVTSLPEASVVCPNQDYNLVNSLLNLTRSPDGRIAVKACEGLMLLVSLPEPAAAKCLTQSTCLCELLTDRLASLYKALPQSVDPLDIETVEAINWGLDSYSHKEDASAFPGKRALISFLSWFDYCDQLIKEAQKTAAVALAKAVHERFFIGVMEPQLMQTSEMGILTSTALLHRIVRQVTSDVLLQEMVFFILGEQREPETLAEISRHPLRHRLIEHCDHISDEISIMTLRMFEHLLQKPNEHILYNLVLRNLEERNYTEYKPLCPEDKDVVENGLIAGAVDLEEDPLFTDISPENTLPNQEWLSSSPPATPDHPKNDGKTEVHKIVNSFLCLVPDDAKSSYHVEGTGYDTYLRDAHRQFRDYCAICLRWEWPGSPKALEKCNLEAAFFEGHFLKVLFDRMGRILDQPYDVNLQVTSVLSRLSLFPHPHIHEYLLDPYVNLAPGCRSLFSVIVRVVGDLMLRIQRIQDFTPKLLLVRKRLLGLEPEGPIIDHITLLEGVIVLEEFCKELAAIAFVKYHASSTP
UniProt Q53S33, sequence (Q53S33 whole entry): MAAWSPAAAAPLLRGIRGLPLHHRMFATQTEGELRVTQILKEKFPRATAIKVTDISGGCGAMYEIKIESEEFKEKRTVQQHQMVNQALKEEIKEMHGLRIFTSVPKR
UniProt Q86U86, sequence (Q86U86 whole entry): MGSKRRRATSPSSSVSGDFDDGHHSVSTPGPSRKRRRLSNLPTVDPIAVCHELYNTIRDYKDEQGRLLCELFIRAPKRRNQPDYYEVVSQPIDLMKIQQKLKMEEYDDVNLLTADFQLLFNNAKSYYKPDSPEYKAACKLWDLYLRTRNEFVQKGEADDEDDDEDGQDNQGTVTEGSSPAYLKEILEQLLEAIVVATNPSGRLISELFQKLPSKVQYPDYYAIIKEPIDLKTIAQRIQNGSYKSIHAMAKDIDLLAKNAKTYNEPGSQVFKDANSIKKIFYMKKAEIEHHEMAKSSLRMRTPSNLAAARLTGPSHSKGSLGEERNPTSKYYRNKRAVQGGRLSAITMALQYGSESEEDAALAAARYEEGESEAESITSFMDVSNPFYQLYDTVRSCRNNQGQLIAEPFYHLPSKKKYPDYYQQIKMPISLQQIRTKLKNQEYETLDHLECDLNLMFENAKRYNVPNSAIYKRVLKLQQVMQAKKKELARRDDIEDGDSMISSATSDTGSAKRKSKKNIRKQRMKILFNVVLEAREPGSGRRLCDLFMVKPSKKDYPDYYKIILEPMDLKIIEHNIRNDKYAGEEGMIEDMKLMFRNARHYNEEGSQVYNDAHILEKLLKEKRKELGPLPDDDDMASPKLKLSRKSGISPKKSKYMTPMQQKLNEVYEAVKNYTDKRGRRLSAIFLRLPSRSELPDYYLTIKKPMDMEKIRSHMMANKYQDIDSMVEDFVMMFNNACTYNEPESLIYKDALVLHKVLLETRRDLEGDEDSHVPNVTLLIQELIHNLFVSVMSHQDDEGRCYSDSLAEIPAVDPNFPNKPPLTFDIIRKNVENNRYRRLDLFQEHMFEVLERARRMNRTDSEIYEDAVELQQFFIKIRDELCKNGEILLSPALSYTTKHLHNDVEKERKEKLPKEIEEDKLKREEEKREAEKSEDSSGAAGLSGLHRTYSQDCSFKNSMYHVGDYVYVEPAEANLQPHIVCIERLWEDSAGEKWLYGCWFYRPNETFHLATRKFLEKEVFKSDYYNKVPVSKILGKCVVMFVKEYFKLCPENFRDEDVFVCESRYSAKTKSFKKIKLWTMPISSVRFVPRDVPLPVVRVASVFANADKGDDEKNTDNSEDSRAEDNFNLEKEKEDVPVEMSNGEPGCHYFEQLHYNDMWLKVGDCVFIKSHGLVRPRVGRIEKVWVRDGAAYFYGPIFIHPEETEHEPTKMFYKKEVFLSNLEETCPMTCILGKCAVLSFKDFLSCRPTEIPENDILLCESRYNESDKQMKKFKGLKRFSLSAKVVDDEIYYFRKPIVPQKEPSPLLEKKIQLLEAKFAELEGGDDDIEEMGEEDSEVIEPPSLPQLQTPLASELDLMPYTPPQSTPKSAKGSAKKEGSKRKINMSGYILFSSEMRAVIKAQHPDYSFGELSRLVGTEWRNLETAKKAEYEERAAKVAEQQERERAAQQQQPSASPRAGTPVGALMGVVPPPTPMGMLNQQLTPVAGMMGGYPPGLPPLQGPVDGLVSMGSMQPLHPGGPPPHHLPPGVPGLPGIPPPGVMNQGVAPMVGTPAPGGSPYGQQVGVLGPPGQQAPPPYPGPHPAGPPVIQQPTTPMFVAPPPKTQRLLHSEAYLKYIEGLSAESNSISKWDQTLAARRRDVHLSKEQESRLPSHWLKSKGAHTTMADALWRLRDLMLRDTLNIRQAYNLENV
UniProt Q5SRE5, sequence (Q5SRE5 whole entry): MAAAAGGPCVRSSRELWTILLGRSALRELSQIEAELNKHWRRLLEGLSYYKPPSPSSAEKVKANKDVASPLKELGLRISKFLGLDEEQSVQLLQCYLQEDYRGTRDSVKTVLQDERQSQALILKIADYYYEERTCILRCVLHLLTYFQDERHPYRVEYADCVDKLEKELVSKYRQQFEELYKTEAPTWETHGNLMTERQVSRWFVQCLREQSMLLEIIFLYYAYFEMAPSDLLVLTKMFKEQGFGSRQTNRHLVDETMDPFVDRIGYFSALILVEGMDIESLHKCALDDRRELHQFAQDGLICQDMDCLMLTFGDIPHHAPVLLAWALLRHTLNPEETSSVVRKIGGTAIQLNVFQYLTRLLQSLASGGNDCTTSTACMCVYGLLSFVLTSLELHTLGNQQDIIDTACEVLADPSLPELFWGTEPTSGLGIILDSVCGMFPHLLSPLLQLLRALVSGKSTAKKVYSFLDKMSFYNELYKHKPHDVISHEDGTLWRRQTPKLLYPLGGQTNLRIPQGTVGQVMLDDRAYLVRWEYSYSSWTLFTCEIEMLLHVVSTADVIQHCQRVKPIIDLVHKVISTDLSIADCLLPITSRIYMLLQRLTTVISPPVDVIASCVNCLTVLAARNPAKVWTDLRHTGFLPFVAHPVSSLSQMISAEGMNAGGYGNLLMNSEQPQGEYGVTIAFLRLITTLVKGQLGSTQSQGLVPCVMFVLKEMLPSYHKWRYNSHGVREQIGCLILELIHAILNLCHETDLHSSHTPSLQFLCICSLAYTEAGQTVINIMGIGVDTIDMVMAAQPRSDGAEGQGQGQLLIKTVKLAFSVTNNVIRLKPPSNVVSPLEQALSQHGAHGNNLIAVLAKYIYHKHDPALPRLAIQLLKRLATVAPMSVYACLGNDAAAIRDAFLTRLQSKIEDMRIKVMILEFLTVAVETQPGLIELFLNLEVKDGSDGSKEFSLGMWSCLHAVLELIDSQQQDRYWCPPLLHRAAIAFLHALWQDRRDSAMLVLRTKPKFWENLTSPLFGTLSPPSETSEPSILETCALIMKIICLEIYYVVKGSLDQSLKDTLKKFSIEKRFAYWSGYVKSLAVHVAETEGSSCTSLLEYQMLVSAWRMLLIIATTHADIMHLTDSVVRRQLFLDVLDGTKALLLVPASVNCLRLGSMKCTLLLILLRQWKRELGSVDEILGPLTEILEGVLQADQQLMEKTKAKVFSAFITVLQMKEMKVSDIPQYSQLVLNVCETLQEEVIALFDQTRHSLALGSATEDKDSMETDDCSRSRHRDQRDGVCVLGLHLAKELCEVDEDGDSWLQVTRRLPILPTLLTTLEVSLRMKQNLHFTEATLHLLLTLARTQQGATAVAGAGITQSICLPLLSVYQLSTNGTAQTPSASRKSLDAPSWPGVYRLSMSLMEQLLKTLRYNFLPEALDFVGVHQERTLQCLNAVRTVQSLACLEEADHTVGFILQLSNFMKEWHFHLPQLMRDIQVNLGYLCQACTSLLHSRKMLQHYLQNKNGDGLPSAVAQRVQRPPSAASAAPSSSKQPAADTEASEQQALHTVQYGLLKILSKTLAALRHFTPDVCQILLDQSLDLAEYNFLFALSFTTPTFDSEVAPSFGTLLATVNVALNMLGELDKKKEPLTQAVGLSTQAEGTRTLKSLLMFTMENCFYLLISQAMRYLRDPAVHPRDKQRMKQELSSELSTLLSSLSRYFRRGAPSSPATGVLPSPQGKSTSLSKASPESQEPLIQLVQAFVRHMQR

Regarding “UniProt Q86U86|Q86U86-8|Q86U86-2|Q86U86-4|Q86U86-5|Q86U86-7|Q86U86-9”, the NP40-soluble protein abundance was found to be 1.07 ± 0.048 (concentration: 0.1mM); 1.14 ± 0.078 (concentration: 0.5mM); 1.21 ± 0.092 (concentration: 1mM); 1.38 ± 0.11 (concentration: 2mM); 1.53 ± 0.12 (concentration: 4mM); 1.61 ± 0.16 (concentration: 6mM). Moreover, the NP40-soluble protein abundance (concentration: 8mM) turned out to be 1.72 ± 0.16 and the NP40-soluble protein abundance (concentration: 10mM) was 1.78 ± 0.18.

In the case of FAM160B1 (UniProt Q5W0V3), the NP40-soluble protein abundance reads like this: (concentration: 0.1mM) 1.03 ± 0.037; (concentration: 0.5mM) 1.03 ± 0.027; (concentration: 1mM) 0.964 ± 0.029; (concentration: 2mM) 0.959 ± 0.02; (concentration: 4mM) 0.9389 ± 0.0083; (concentration: 6mM) 0.922 ± 0.0022. Besides, the NP40-soluble protein abundance was found to be 0.91 ± 0.033 (concentration: 8mM) and 0.894 ± 0.051 (concentration: 10mM).

As to UniProt Q5SRE5|Q5SRE5-2, the NP40-soluble protein abundance was determined as 1.17 ± 0.11 (concentration: 0.1mM); 1.13 ± 0.051 (concentration: 0.5mM); 1.03 ± 0.13 (concentration: 1mM); 1.01 ± 0.13 (concentration: 2mM); 1.13 ± 0.024 (concentration: 4mM); 1.11 ± 0.088 (concentration: 6mM). The NP40-soluble protein abundance (concentration: 8mM) was 1.03 ± 0.029 and the NP40-soluble protein abundance (concentration: 10mM) came to 1.08 ± 0.046.

In the case of BOLA3 (UniProt Q53S33), the NP40-soluble protein abundance by setting is: (concentration: 0.1mM) 0.893 ± 0.02; (concentration: 0.5mM) 0.843 ± 0.047; (concentration: 1mM) 0.962 ± 0.065; (concentration: 2mM) 0.982 ± 0.03; (concentration: 4mM) 0.953 ± 0.022; (concentration: 6mM) 0.966 ± 0.061. The NP40-soluble protein abundance by setting is: (concentration: 8mM) 0.925 ± 0.09; (concentration: 10mM) 1.01 ± 0.042.

As for UniProt P55072, the NP40-soluble protein abundance reads like this: (concentration: 0.1mM) 0.982 ± 0.03; (concentration: 0.5mM) 1.05 ± 0.064; (concentration: 1mM) 0.999 ± 0.073; (concentration: 2mM) 1.02 ± 0.12; (concentration: 4mM) 1.03 ± 0.11; (concentration: 6mM) 1.03 ± 0.14. Further, the NP40-soluble protein abundance is 1 ± 0.1 (concentration: 8mM) and 1 ± 0.11 (concentration: 10mM).
